Assay outcomes as filed in PubChem.
Mtb FBA inh: Mtb fructose-bisphosphate aldolase inhibition | P9WQA3 | purified M. tuberculosis FBA, fluorescence read-out | inhibition, % at 1 µM | 2.3% of 360,000 active | AID 588726; in the data active means inhibition above about 27%;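 further: 0% = vehicle and 100% = reference inhibitor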
Target sequence (P9WQA3 whole entry, looked up): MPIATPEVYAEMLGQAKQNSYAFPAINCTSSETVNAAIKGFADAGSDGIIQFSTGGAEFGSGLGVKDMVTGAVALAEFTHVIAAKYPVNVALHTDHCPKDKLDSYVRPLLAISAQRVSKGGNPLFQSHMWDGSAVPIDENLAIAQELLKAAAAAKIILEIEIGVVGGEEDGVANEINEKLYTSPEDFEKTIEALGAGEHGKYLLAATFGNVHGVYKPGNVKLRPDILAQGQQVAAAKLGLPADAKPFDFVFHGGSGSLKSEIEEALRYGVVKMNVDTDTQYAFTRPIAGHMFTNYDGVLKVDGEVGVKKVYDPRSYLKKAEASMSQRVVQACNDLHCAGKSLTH
CCHFV vOTU inh: blocks the CCHF virus ovarian tumor domain protease; CCHFV vOTU protease, Pep-AMC fluorescence; inhibition, % at 11.5 µM; 0.55% of 370,000 active; further: 0% = vehicle wells with enzyme and 100% = no enzyme wells
MazF activator: MazEF (E. coli) toxin RNase activation; FAM/BHQ RNA-DNA oligo cleavage fluorescence, 5 h; activation, % at 20 µM; 0.32% of 350,000 active; in the data active means activation above about 50%
Mtb bLac sens: beta-lactam sensitization of Mtb H37Rv; M. tuberculosis H37Rv growth with meropenem, percent inhibition; inhibition, % at 25 µM; 0.27% of 330,000 active; call rule not given here;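 further: growth measured after seven days incubation then overnight dye step; 0% = bacteria only wells and 100% = bacteria with antibiotic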
GDH-TPI inh: inhibits GDH-TPI coupling enzymes, artifact for Mtb FBA screen; AID 588335; inhibition, % at 4.8 µM; GDH-TPI coupled enzyme counterscreen, NADH absorbance; 1.2% of 360,000 active;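 further: 0% = DMSO wells and 100% = wells lacking the enzyme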
Starred values were filed as active, the others as inactive; ? = inconclusive; / = no result shown; + = active, no number. Only some compounds are listed: those with a hit (about 4% of all), similar ones and a draw of the others. Unless noted, no stated cut-off is given here; in the data, active means inhibition above about 30%; inactive means the rest.

SMILES | Mtb FBA inh | CCHFV vOTU inh | MazF activator | Mtb bLac sens | GDH-TPI inh
COc1ccc(-n2c(SCC(=O)Nc3ccc4cn[nH]c4c3)nnc2-c2ccccc2)cc1 | / | 9 | / | / | /
Cc1cc(C)nc(NS(=O)(=O)c2ccc(N/C=C/C(=O)c3ccc(Cl)cc3)cc2)n1 | 1 | 3 | 0 | 23 | 32*
Clc1ccc(-c2csc(NCC3CCCO3)n2)cc1 (centres undefined) | / | 0 | / | / | /
COc1cc(/C=N/NC(=O)c2cccc(C(=O)N/N=C/c3ccc(O)c(OC)c3)n2)ccc1O | 2 | 11 | -19 | 6 | 44*
CCN(CC)CC(C)(C)C(=O)/C=C/c1ccc(/C=C/C(=O)C(C)(C)CN(CC)CC)cc1 | -3 | -4 | 11 | / | 59*
Cc1ccc(C(=O)N/N=C\c2ccc3c(c2)OCO3)cn1 | 3 | -1 | -5 | 5 | 22
COc1ccc(C(=O)N/C(=C\c2ccc([N+](=O)[O-])cc2)C(=O)NC(CCSC)C(=O)O)cc1 (centres undefined) | 0 | 3 | -4 | 1 | 33*
Cc1ccc(CN2CCCCC(NC(=O)Cc3cccs3)C2=O)cc1 (centres undefined) | / | 4 | / | / | /
COc1ccc2c(c1)[C@@]1(NCCc3c1[nH]c1ccc(OC)cc31)C(=O)N2 | / | 5 | / | / | /
O=[N+]([O-])c1ccc2[nH]c(O)c(N=NC3CCS(=O)(=O)C3)c2c1 (centres undefined) | -3 | -4 | -8 | 5 | 59*
O=C(NCc1ccccn1)c1cc(-c2ccccc2)nc2ccccc12 | 5 | -10 | -4 | 5 | 3
C=CC[C@@H](CC(=O)N[C@H](CO)Cc1ccccc1)C(=O)N[C@H](COC(=O)[C@@H](CC=C)CC(=O)OC(C)(C)C)Cc1c[nH]c2ccccc12 | 4 | 19 | 5 | -4 | 4
O=C(O)CN1C(=O)/C(=C/c2ccccc2Cl)Oc2ccccc21 | 130* | -42 | -9 | -7 | 17
CN1c2ccccc2-c2nc3ccccc3n2C1c1ccncc1 (centres undefined) | 12 | 8 | 3 | -1 | 20
O=C(N/N=C/c1cc(Br)c(O)c(Br)c1)c1cccnc1 | 0 | 5 | 6 | 9 | 31*
COc1ccc(-c2nc(CC(=O)O)cs2)cc1OC | / | -8 | / | 26 | /
CCCCN1CCN(C2=NC(=O)N(c3ccc(Br)cc3)C(=O)C2)CC1 | / | -4 | / | / | /
Cc1nn(-c2ccccc2)c2c1cc1c(=O)n(C)c(=O)nc-1n2-c1ccccc1F | 164* | -150 | -2 | -6 | 1
CSc1nncn1/N=C/c1ccc2c(c1)OCO2 | 1 | -3 | -3 | 6 | 35*
Cc1ccc2c(c1)[nH]c1c(=O)n(CCN3CCCCC3)cnc12 | 9 | 9 | 1 | -9 | 4
N#C/C(=C/c1ccccc1)C(=O)NCc1ccccc1 | 2 | 16 | -15 | 3 | 4
Cn1c(C(=O)NC2CCCCC2)cc2c(=O)n3ccccc3nc21 | 114* | -128 | 6 | 0 | 12
CCCOc1ccc(-c2nc(C#N)c(N3CCc4ccccc4C3)o2)cc1 | 7 | -1 | -6 | 5 | 21
Cc1cc(=O)oc2c(C)c(OC(C)C(=O)NC(Cc3c[nH]c4ccc(O)cc34)C(=O)O)ccc12 (centres undefined) | 11 | -7 | 3 | -5 | 17
CCN(C)c1ccc(/C=N\n2nnnc2N)cc1 | 28* | -23 | 4 | ? | 23
SMILES | Mtb FBA inh | CCHFV vOTU inh | MazF activator | Mtb bLac sens | GDH-TPI inh
COC(=O)C(C)Oc1ccc2cc(-c3ccccc3)c(=O)oc2c1 (centres undefined) | + | -346 | 3 | 100 | 17
NC(=O)CN1C(=O)C(O)(CC(=O)/C=C\C=C\c2ccccc2)c2ccccc21 (centres undefined) | 0 | -3 | 4 | 92 | 34*
CC(=O)Nc1ccc(C=NNc2ccc(S(=O)(=O)Nc3ccccc3C(=O)O)cc2[N+](=O)[O-])cc1 | -2 | 15 | 5 | 5 | 48*
N#Cc1cc2c(=O)n3ccccc3nc2n(-c2ccccc2Cl)c1=O | + | -377 | 2 | -2 | -3
COc1ccc(/C=C(/C(=O)c2cccs2)N2C=CC=CC2=C(C#N)C#N)cc1 | 6 | 3 | 17 | / | 14
CCOC(=O)c1cc2c(=O)n3ccccc3nc2n(Cc2ccccc2)c1=N | 79* | -58 | -30 | 3 | -6
COc1ccc(Cn2c(=N)c(C(=O)NCC3CCCO3)cc3c(=O)n4ccccc4nc32)cc1 (centres undefined) | 9 | -5 | 8 | -7 | 15
COc1cc(/C=N/Nc2cc(C)nc(N)n2)ccc1O | -1 | 27 | 1 | 4 | 19
COc1ccccc1N1C(=O)S/C(=C\c2cc(C)n(C)c2C)C1=O | -4 | 8 | + | 3 | 10
Cc1ccc(S(=O)(=O)c2c(N)n(-c3ccccc3)c3nc4ccccc4nc23)cc1 | 129* | -57 | 1 | 2 | 14
